Records with an inconclusive call do not appear. Calls of active or inactive are those of the source. The call rests on the fitted dose curve; in most records, active means well fitted curve in the direction sought with a large enough effect; inconclusive means small, poorly fitted or top-dose-only effect, or another doubt; inactive means no such curve, though single readings can be large; an effect the other way counts as inactive or inconclusive. Where a SMILES comes first, the peptide text is derived from it. Bridges are numbered along the chain shown (N, C = ends). [ ]: non-standard residue; d: D form. hArg = N=C(N)NCCCC[C@H](N)C(=O)O; Mpa = O=C(O)CCS
What was measured:
[1] = target: Calcium and integrin-binding protein 1 (Homo sapiens) (UniProt Q99828); test: Confirmatory qHTS for Identification of Calcium Integrin Binding Protein 1 (CIB1) Competitor (AID 1508617); further: on the % scale 0 is the no-effect control and ±100 the full control effect; nearly all actives have a fitted effect of over 65% in size
Procedure, shortened: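 Fluorescence polarization competition: CIB1-GST (1 uM final) in 5 mM HEPES pH 7.4, 125 mM NaCl, 5 mM CaCl2, 0.01% Tween20 preincubated 15 min RT with compound (up to 114 uM), then FITC-alphaIIb peptide (100 nM) added, 15 min RT.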

[2] = target: Protein phosphatase 1D (Homo sapiens) (UniProt O15297); test: RapidFire Mass Spectrometry qHTS Assay for Modulators of WT P53-Induced Phosphatase 1 (WIP1) (AID 1347424);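 further: amount of dephosphorylated VEPPL-S-QETFS peptide product formed by WIP1; series mostly up to about 63 µM; plate controls were DMSO wells for no effect and GSK830371 inhibitor control at 10 µM for full effect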
Procedure, shortened: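 RapidFire mass spectrometry measured dephosphorylated peptide after 5 min room-temperature reaction of 2 uM VEPPL-pS-QETFS with 10 nM WIP1 (50 mM Tris-HCl pH 7.5, 30 mM MgCl2, 0.1 mM EGTA, BSA), following 1 hr compound preincubation; 1 uM isotope-labelled product standard.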

[3] = target: Protein phosphatase 1D (Homo sapiens) (UniProt O15297); test: Rhodamine-PBP qHTS Assay for Modulators of WT P53-Induced Phosphatase 1 (WIP1) (AID 1347425); further: % of control where 0% means no effect
Procedure, shortened: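 Read-out: Rhodamine-PBP fluorescence (ex 525/em 598 nm) for released Pi, read each minute for 11 min after adding 10 uM VEPPL-pS-QETFS; signal taken as f1 minus pre-substrate f0. Enzyme 5 nM WIP1 with 1 hr room-temperature compound preincubation.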

[4] = Primary qHTS for inhibitors of La Crosse Virus (LACV) - induced cell death in SH-SY5Y cells (AID 1508616);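 further: top concentration of the series differs between compounds; 0% = infected DMSO wells and 100% = uninfected DMSO wells; higher means more rescue of cells from virus-induced death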
Procedure, shortened: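 Screening measures cell viability in LACV-infected SH-SY5Y cultures. Compound was added before virus (0.01 MOI), and ATP was detected by luminescence 6 days later.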

[5] = target: Calcium and integrin-binding protein 1 (Homo sapiens) (UniProt Q99828); test: Primary qHTS for Identification of Calcium Integrin Binding Protein 1 (CIB1) Competitor (AID 1508620);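 further: GST tagged CIB1 binding a fluorescein labelled alphaIIb integrin peptide tracer; top concentration of the series differs between compounds; on the % scale 0 is the no-effect control and ±100 the full control effect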
Procedure, shortened: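 CIB1-GST (1 uM final) and compound incubated 15 min at room temperature before adding FITC-alphaIIb peptide tracer (100 nM final). Competition for binding read by fluorescence polarization (ex 480, em 540) after another 15 min at room temperature.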

[6] = Counterscreen qHTS for small molecule stabilizers of the endoplasmic reticulum resident proteome: GLuc-NoTag assay (AID 1508627);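 further: SH-SY5Y cells given compound then 100 nM thapsigargin to empty ER calcium; series mostly up to about 76 µM; 0% = thapsigargin alone and -100% = DMSO vehicle control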
Procedure, shortened: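 Counterscreen line: SH-SY5Y-GLuc-NoTag cells, treated with compound 19 hr before a 4 hr, 100 nM thapsigargin calcium depletion. Secreted Gaussia luciferase in the medium was measured by luminescence after coelenterazine was added (0.07x final), with cells unlysed.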

[7] = Confirmatory qHTS for small molecule stabilizers of the endoplasmic reticulum resident proteome: Secreted ER Calcium Modulated Protein (SERCaMP) assay (AID 1508628); further: series mostly up to about 76 µM; on the % scale 0 is the no-effect control and ±100 the full control effect; nearly all actives have a fitted effect of over 40% in size
Procedure, shortened: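 GLuc-SERCaMP-expressing SH-SY5Y cells, pretreated 16 h with compound, are challenged with thapsigargin to empty ER calcium stores; after 4 h, coelenterazine is added directly to the medium and luminescence is imaged.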

[8] = Cell Viability qHTS for small molecule stabilizers of the endoplasmic reticulum resident proteome (AID 1508629); conditions: cell viability counter-screen, 100 nM thapsigargin for final 4 h;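 further: human SH-SY5Y neuroblastoma cells carrying the GLuc-SERCaMP reporter; compound exposure about 46 h in total before the viability read; on the % scale 0 is the no-effect control and ±100 the full control effect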
[9] = Primary qHTS for small molecule stabilizers of the endoplasmic reticulum resident proteome: Secreted ER Calcium Modulated Protein (SERCaMP) assay (AID 1508630); further: on the % scale 0 is the no-effect control and ±100 the full control effect
Procedure, shortened: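 The SH-SY5Y reporter protocol was run at 3 concentrations up to 38.3 uM (primary) or 11 concentrations (follow-up): 16 h compound, 100 nM thapsigargin for 4 h, then extracellular luciferase luminescence.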

Sequence of Protein phosphatase 1D (Homo sapiens) (O15297 whole entry, looked up): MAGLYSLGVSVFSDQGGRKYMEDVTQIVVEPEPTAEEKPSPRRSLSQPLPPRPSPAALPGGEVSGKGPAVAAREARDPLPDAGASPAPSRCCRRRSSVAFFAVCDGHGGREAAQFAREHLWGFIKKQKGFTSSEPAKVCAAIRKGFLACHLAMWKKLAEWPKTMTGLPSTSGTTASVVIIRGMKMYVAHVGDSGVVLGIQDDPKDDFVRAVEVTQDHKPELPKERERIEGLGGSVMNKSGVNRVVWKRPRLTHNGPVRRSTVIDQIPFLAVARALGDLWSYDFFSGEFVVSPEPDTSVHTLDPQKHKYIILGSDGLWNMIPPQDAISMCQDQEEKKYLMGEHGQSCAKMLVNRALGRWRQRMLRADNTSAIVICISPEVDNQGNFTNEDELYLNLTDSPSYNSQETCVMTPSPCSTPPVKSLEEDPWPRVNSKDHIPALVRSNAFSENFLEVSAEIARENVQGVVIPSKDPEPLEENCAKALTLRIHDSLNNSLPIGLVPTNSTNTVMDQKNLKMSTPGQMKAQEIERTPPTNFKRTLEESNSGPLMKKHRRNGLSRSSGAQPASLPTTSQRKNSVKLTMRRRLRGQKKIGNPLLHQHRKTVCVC
Sequence of Calcium and integrin-binding protein 1 (Homo sapiens) (Q99828 whole entry, looked up): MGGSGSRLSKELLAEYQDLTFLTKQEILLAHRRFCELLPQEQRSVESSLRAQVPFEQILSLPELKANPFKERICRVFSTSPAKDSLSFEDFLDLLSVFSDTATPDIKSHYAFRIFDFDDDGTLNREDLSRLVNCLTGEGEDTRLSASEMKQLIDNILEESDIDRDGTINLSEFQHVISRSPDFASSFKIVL

O=C(O)Cc1ccc(CCNS(=O)(=O)c2ccc(Cl)cc2)cc1
inactive: outcome [1]

CCN[C@H]1CN(CCCOC)S(=O)(=O)c2sc(S(N)(=O)=O)cc21
inactive: outcome [2] | outcome [3] | outcome [4] | outcome [5]

CC(=O)N1C[C@H](O)C[C@H]1C(=O)O
inactive: outcome [2] | outcome [3] | outcome [4] | outcome [5]

NS(=O)(=O)c1cc(C2(O)NC(=O)c3ccccc32)ccc1Cl (centres undefined)
inactive: outcome [2] | outcome [3] | outcome [4] | outcome [5]

CC(=O)Oc1cccc(O)c1
inactive: outcome [2] | outcome [3] | outcome [4] | outcome [5]

CC1(C)S[C@@H]2[C@H](NC(=O)C(C(=O)O)c3ccccc3)C(=O)N2[C@H]1C(=O)O (some centres undefined)
inactive: outcome [2] | outcome [3] | outcome [4] | outcome [5]

O=C1C(c2[nH]c3ccccc3c2O)=Nc2ccccc21
inactive: outcome [2] | outcome [3] | outcome [4] | outcome [5]

O=C(O)c1ccc(OCCCOc2ccc(C(=O)O)cc2)cc1
inactive: outcome [2] | outcome [3] | outcome [4] | outcome [5]

CCc1nnc(NS(=O)(=O)c2ccc(N)cc2)s1
inactive: outcome [2] | outcome [3] | outcome [4] | outcome [5]

NCC1CCC(C(=O)Oc2ccc(CCC(=O)O)cc2)CC1 (centres undefined)
inactive: outcome [2] | outcome [3] | outcome [4] | outcome [5]

CC(C)c1cc2c(cc1S(=O)(=O)O)[C@@]1(C)CCC[C@@](C)(C(=O)O)[C@@H]1CC2
inactive: outcome [2] | outcome [3] | outcome [4] | outcome [5]

COC(=O)c1cccnc1
inactive: outcome [2] | outcome [3] | outcome [4] | outcome [5]

CCOc1cc(NC(C)=O)ccc1C(=O)OC
inactive: outcome [2] | outcome [3] | outcome [4] | outcome [5]

NC(=O)[C@@H]1CSSCCC(=O)N[C@@H](CCCCN=C(N)N)C(=O)NCC(=O)N[C@@H](CC(=O)O)C(=O)N[C@@H](Cc2c[nH]c3ccccc23)C(=O)N2CCC[C@H]2C(=O)N1 ([Mpa][hArg]GDWPC-NH2; disulfide 1-7)
inactive: outcome [2] | outcome [3] | outcome [4] | outcome [5]

C[N+]1(C)CCCC(OC(=O)C(O)(c2ccccc2)c2ccccc2)C1 (centres undefined)
inactive: outcome [2] | outcome [3] | outcome [4] | outcome [5]

CC(O)CCCCn1c(=O)c2c(ncn2C)n(C)c1=O (centres undefined)
inactive: outcome [2] | outcome [3] | outcome [4] | outcome [5]

CCOC(N)=O
inactive: outcome [2] | outcome [3] | outcome [4] | outcome [5]

CCCCOC(=O)c1ccc(N)cc1
inactive: outcome [2] | outcome [3] | outcome [4] | outcome [5]

C1CCN2C[C@@H]3C[C@@H](CN4CCCC[C@@H]34)[C@H]2C1
inactive: outcome [2] | outcome [3] | outcome [4] | outcome [5]

NS(=O)(=O)c1ccc(C(=O)O)cc1
inactive: outcome [2] | outcome [3] | outcome [4] | outcome [5]

COc1ccccc1OCC(O)CO (centres undefined)
inactive: outcome [2] | outcome [3] | outcome [4] | outcome [5]

CC(=O)SC[C@@H](Cc1ccccc1)C(=O)NCC(=O)OCc1ccccc1
inactive: outcome [2] | outcome [3] | outcome [4] | outcome [5]

N[C@@H](Cc1ccc(O)cc1)C(=O)O
inactive: activity change, negative = inhibition [2] 3.61% [at 12.6 µM] | activity change, negative = inhibition [3] 8.22% [at 11.5 µM] | activity change [4] 20.5% [at 0.858 µM] | outcome [5]

O=C(OOC(=O)c1ccccc1)c1ccccc1
inactive: outcome [2] | outcome [3] | outcome [4] | outcome [5]

NC(=O)CCCCC1CCSS1 (centres undefined)
inactive: outcome [2] | outcome [3] | outcome [4] | outcome [5]

COC(=O)N/N=C/c1c[n+]([O-])c2ccccc2[n+]1[O-]
inactive: outcome [2] | outcome [3] | outcome [4] | outcome [5]

NS(=O)(=O)c1ccc(NC(=O)CCC(=O)O)cc1
inactive: outcome [2] | outcome [3] | outcome [4] | outcome [5]

NNc1nnc(NN)c2ccccc12
inactive: outcome [2] | outcome [3] | outcome [4] | outcome [5]

O=C(NCN1CCOCC1)c1cnccn1
inactive: outcome [2] | outcome [3] | outcome [4] | outcome [5]

CCCCCCCCCCCCCCCCCCO
inactive: outcome [2] | outcome [3] | outcome [4] | outcome [5]

NC(=O)N[C@@H](CCC(=O)O)C(=O)O
inactive: outcome [2] | outcome [3] | outcome [4] | outcome [5]

COc1nccnc1NS(=O)(=O)c1ccc(N)cc1
inactive: outcome [2] | outcome [3] | outcome [4] | outcome [5]

COc1ccc(C(=O)N2CCN(CC(=O)N3CCOCC3)CC2)cc1
inactive: outcome [2] | outcome [3] | outcome [4] | outcome [5] | outcome [6] | Potency [7] | max response [8] 17.3%

CCCCCC(C)N (centres undefined)
inactive: outcome [2] | outcome [3] | outcome [4] | outcome [5]

Cc1cc(-n2nc3ccc(Cl)cc3n2)c(O)c(C(C)(C)C)c1
inactive: outcome [2] | outcome [3] | outcome [4] | outcome [5]

CCN(CC)C(=O)c1cccc(C)c1
inactive: outcome [2] | outcome [3] | outcome [4] | outcome [5] | outcome [6] | Potency [7] | max response [8] 12.2%

CC(N)CCCC(C)(C)O (centres undefined)
inactive: outcome [2] | outcome [3] | outcome [4] | outcome [5]

NC(=O)NC1NC(=O)NC1=O (centres undefined)
inactive: outcome [2] | outcome [3] | outcome [4] | outcome [5]

Cc1ccccc1N=Nc1ccc(N=Nc2c(O)ccc3ccccc23)c(C)c1
inactive: outcome [2] | outcome [3] | outcome [4] | outcome [5]

CC(=O)Nc1ccc(OCCOCCOc2ccc(NC(C)=O)cc2)cc1
inactive: outcome [2] | outcome [3] | outcome [4] | outcome [5] | outcome [9]

CC(=O)N[C@@H](CC(C)C)C(=O)O
inactive: outcome [2] | outcome [3] | outcome [4] | outcome [5] | outcome [9]

CC[N+](CC)(CC(=O)Nc1c(C)cccc1C)Cc1ccccc1
inactive: outcome [2] | outcome [3] | outcome [4] | outcome [5] | outcome [9]

OCc1ccc(Cl)cc1Cl
inactive: outcome [2] | outcome [3] | outcome [4] | outcome [5] | outcome [9]
